# Reference: PubChem BioAssay
# The source made the active and inactive calls.
# Tests used:
# [1] = optical density shifts of acrAB sulA E. coli – strain DRC41, OD650, 48 h, E. coli filamentation inducer project, primary screen (AID 1152); conditions: higher = more signal, called active from +8 up or from −8 down;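 note: E. coli MC1000 strain DRC41 lacking acrAB efflux pump and sulA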
# [2] = probe aLefty1 binding on compound microarray – biochemical, small-molecule microarray, 635/667 nm fluorescence, primary screen (AID 1153); conditions: higher = more signal;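 note: score merges spot fluorescence with signal-to-noise ratio from the scanned slide images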
# [3] = plasmodial surface anion channel blockers, osmotic lysis – cell-based, P. falciparum Indochina, OD700, 1 h, primary screen (AID 1154); conditions: P. falciparum Indochina infected RBC osmotic lysis, higher = more signal, called active from +8 up or from −8 down
# [4] = plasmodial surface anion channel blockers, osmotic lysis – cell-based, P. falciparum Indochina, OD700, 2 h, primary screen (AID 1155);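 note: lysis reports solute entry through the parasite surface anion channel PSAC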; conditions: P. falciparum Indochina infected erythrocytes, higher = more signal, called active from +8 up or from −8 down
# [5] = changes in parasitized red cell lysis, either direction – P. falciparum Indochina, OD700, 3 h, PSAC antagonist project, primary screen (AID 1156); conditions: P. falciparum-infected erythrocytes, osmotic lysis, higher = more signal, called active from +8 up or from −8 down
# [6] = plasmodial surface anion channel blockers, osmotic lysis – cell-based, P. falciparum Indochina, OD700, 18 h, primary screen (AID 1157); conditions: P. falciparum Indochina infected erythrocytes, osmotic lysis OD700, 18 h; higher = more signal, called active from +8 up or from −8 down
# [7] = S6 kinase pathway phospho-S6 level changes – cell-based, A549, cytoblot, luminescence, serum-stimulated, primary screen (AID 1158); conditions: 5 h, higher = more signal;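 note: serum-stimulated A549 lung adenocarcinoma cells; signal is phosphorylated S6 detected by cytoblot immunostaining with HRP secondary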
# [8] = molecular target: NADPH oxidase 2 (Homo sapiens) (UniProt P04839); test: compounds shifting NOX2 Amplex Red fluorescence – cell-based, HEK293-NOX2, PMA-stimulated, NOX inhibitor project, primary screen (AID 1159); conditions: 45 min, higher = more signal, called active from +8 up or from −8 down; note: test concentration not given here
# [9] = molecular target: NADPH oxidase 4 (Homo sapiens) (UniProt Q9NPH5); test: compounds shifting NOX4 Amplex Red fluorescence – cell-based, HEK293-NOX4, tetracycline-induced, NOX inhibitor project, primary screen (AID 1160); conditions: HEK293-NOX4, Amplex Red H2O2 fluorescence, 45 min; higher = more signal, called active from +8 up or from −8 down
# [10] = molecular target: NADPH oxidase 5 (Homo sapiens) (UniProt Q96PH1); test: compounds shifting NOX5 Amplex Red fluorescence – cell-based, HEK293-NOX5, NOX inhibitor project, primary screen (AID 1161); conditions: HEK293-NOX5, ionomycin, 45 min, higher = more signal
# [11] = compound effects on lung adenocarcinoma cell viability – A549, calcein-AM fluorescence, 48 h, basal, profiling panel (AID 1162); conditions: higher = more signal; note: test concentration not given here
# [12] = compound effects on differentiated 3T3-L1 adipocyte viability – cell-based, 3T3-L1 adipocytes, calcein-AM fluorescence, 48 h, basal, profiling panel (AID 1163); conditions: 3T3-L1 adipocytes viability, higher = more signal; note: test concentration not given here
# [13] = compound effects on hepatocellular carcinoma cell viability – HepG2, calcein-AM fluorescence, 48 h, basal, profiling panel (AID 1164); conditions: higher = more signal; note: test concentration not given here
# [14] = compound effects on multiple myeloma cell viability – MM1S, calcein-AM fluorescence, 48 h, basal, profiling panel (AID 1165); conditions: higher = more signal; note: test concentration not given here
# [15] = calcein-AM signal in unstimulated myeloma cells – cell-based, calcein-AM fluorescence, 48 h, PK04 Diversity Set, profiling panel (AID 1166); conditions: RPMI8226 myeloma viability, higher = more signal;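 note: cells grown under basal conditions without added stimulus; test concentration not given here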
# [16] = JC-1 mitochondrial signal, unstimulated HepG2 cells – cell-based, JC-1 fluorescence, 24 h, 100 nL compound, profiling panel (AID 1167); conditions: HepG2 mitochondrial potential, higher = more signal; note: test concentration not given here
# [17] = JC-1 mitochondrial signal, unstimulated adipocytes – cell-based, JC-1 fluorescence, 3T3-L1 adipocytes, 24 h, 100 nL compound, profiling panel (AID 1168); conditions: JC-1 mitochondrial fluorescence, higher = more signal, called active from +8 up or from −8 down; note: test concentration not given here
# [18] = JC-1 mitochondrial signal, unstimulated myeloma cells – cell-based, JC-1 fluorescence, RPMI8226, 24 h, 100 nL compound, profiling panel (AID 1169); conditions: JC-1 mitochondrial potential fluorescence, higher = more signal; note: test concentration not given here
# [19] = JC-1 mitochondrial signal, unstimulated MM1S myeloma – cell-based, JC-1 fluorescence, 24 h, 100 nL compound, profiling panel (AID 1170); conditions: MM1S mitochondrial potential, higher = more signal; note: test concentration not given here
# [20] = resazurin metabolic signal in A549 cells – cell-based, resazurin fluorescence, 24 h, PK04 Diversity Set, profiling panel (AID 1171); conditions: A549 viability, higher = more signal, called active from +8 up or from −8 down; note: test concentration not given here
# NADPH oxidase 5 (Homo sapiens), sequence (Q96PH1 whole entry, looked up): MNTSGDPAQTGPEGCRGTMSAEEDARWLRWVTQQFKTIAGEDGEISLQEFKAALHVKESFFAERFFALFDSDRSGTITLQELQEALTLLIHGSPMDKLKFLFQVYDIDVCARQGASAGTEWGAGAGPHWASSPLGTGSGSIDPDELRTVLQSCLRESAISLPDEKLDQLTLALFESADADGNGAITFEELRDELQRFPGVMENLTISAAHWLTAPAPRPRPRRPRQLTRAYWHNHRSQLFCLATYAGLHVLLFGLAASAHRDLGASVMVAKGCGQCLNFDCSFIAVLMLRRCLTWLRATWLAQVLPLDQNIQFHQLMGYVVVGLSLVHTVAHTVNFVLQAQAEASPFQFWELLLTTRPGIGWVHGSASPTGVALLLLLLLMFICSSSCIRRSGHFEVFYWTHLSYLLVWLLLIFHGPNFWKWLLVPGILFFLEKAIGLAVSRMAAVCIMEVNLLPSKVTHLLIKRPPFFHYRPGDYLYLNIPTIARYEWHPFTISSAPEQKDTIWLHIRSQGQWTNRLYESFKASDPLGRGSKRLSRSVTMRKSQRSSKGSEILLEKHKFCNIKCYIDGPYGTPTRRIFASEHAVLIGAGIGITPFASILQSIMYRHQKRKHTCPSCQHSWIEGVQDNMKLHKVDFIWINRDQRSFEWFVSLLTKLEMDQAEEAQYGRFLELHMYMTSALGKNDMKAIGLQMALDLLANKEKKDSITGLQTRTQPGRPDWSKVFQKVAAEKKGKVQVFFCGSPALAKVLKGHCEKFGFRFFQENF
# NADPH oxidase 4 (Homo sapiens), sequence (Q9NPH5 whole entry, looked up): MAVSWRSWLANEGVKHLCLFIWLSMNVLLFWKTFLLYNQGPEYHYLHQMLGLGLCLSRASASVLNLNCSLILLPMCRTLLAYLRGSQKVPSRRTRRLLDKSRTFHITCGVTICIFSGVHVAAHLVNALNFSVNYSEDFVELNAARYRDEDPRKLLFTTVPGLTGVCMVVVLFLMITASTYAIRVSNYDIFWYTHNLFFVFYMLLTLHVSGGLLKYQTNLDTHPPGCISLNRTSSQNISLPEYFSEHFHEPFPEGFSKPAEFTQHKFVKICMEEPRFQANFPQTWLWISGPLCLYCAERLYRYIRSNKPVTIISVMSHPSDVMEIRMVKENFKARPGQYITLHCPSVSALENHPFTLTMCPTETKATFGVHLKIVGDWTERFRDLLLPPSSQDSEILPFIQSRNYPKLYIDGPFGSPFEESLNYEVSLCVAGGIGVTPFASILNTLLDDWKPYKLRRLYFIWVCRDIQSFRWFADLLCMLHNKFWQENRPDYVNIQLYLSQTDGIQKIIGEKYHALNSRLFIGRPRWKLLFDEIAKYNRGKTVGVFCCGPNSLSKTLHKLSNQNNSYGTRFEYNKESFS
# NADPH oxidase 2 (Homo sapiens), sequence (P04839 whole entry, looked up): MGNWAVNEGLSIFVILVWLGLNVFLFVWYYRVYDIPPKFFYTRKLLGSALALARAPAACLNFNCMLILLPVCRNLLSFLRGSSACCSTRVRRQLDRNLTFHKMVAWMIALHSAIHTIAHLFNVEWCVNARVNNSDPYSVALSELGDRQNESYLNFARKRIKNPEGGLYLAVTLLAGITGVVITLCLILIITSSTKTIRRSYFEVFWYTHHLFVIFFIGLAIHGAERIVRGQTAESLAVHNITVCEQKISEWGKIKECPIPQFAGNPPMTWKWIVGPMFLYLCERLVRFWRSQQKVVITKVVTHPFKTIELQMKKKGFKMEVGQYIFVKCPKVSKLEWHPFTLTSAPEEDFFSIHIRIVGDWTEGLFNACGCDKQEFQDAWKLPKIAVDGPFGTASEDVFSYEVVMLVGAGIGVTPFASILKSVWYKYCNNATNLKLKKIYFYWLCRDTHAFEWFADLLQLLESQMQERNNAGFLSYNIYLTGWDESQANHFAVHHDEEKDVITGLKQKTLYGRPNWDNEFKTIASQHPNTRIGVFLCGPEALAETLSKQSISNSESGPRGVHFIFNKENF
Compound,z-score [1],composite z-score [2],z-score [3],z-score [4],z-score [5],z-score [6],z-score [7],z-score [8],z-score [9],z-score [10],z-score [11],z-score [12],z-score [13],z-score [14],z-score [15],z-score [16],z-score [17],z-score [18],z-score [19],z-score [20]
Cc1ccc(C2C3C(=O)CC4C(=O)N(c5ccccc5)C(=O)C4C3CN2S(=O)(=O)c2ccc(C)cc2)cc1 (stereo not given),-0.339 (inactive),0.476,1.7 (inactive),0.714 (inactive),1.72 (inactive),0.438 (inactive),-0.69,1.28 (inactive),0.793 (inactive),-0.9,-0.105,-0.172,0.261,0.948,0.563,0.371,0.134 (inactive),0.515,-0.878,-0.821 (inactive)
CCCNC(=O)[C@@]1(Sc2ccc(C)cc2)CC(=O)N(Cc2ccccc2C(F)(F)F)[C@@H]1c1ccc(CO)cc1I,0.0676 (inactive),0.0999,5.14 (inactive),0.0162 (inactive),0.378 (inactive),-1.95 (inactive),2.26,0.781 (inactive),-2 (inactive),-0.0781,-0.567,1.12,-1.14,-2.3,-2.56,-0.453,-1.02 (inactive),-0.355,-1.78,0.821 (inactive)
C=C(CCCC)/C(=C/C[C@H](OC(=O)c1ccncc1)c1ccc(OCCO)cc1)c1cc(C(=O)OC)ccc1OC,0.695 (inactive),-0.103,20.9 (active),1.88 (inactive),2.24 (inactive),-0.722 (inactive),0.769,-1.96 (inactive),-1.3 (inactive),-2.54,-0.154,1.55,-0.754,-1.47,-2.56,1.22,0.0667 (inactive),-0.281,-0.93,0.54 (inactive)
COCCOC(=O)N1C(=O)[C@@]2(c3ccccc31)[C@H](c1ccc(OCCO)cc1)N1[C@H](c3ccccc3)[C@H](c3ccccc3)OC(=O)[C@H]1[C@@H]2C(=O)N1CCc2cc(OC)c(OC)cc2C1,0.341 (inactive),0.358,12.7 (active),3.86 (inactive),1.99 (inactive),2.18 (inactive),0.828,1.16 (inactive),1.52 (inactive),-0.259,0.114,1.09,1.37,0.175,-0.0296,0.39,3.06 (inactive),-0.749,-1.53,-0.247 (inactive)
CC(=O)n1cc(C(O)C2C=CC3C(=O)NC(=O)C3N2Nc2ccccn2)c2ccccc21 (stereo not given),-0.734 (inactive),-0.101,0.625 (inactive),0.827 (inactive),-0.313 (inactive),0.679 (inactive),-0.612,-1.68 (inactive),-2.41 (inactive),-1.58,-0.407,-1.52,-0.252,0.0238,0.102,-0.743,-0.424 (inactive),0.634,-0.0433,-1.02 (inactive)
CCCC=C(CCC)[C@@H](NS(=O)(=O)c1ccc(Cl)cc1)c1ccc(C(=O)OC)cc1,-1.01 (inactive),0.523,-0.556 (inactive),-0.914 (inactive),-0.338 (inactive),-1.93 (inactive),0.631,0.0199 (inactive),0.249 (inactive),1.39,-1.18,0.391,-0.845,0.48,-0.595,-1.07,-0.542 (inactive),-0.906,-0.98,0.475 (inactive)
O=C1OCCC=C[C@H]2OC34C=CCN(c5ccc(Cl)cc5)C(=O)[C@H]3N(CCCO)C(=O)[C@@H]4C12 (stereo not given in full),0.565 (inactive),-0.221,0.991 (inactive),-0.131 (inactive),0.319 (inactive),-0.652 (inactive),1.61,0.736 (inactive),-0.818 (inactive),0.215,0.0676,1.95,-0.517,0.435,-1.16,-0.00501,0.272 (inactive),-0.21,0.162,-0.797 (inactive)
COc1ccc(C#Cc2ccc3c(c2)[C@]2(C(=O)N3)[C@H](c3ccc(O)cc3)N3[C@H](c4ccccc4)[C@H](c4ccccc4)OC(=O)[C@H]3[C@@H]2C(=O)N2CCc3cc(OC)c(OC)cc3C2)cc1,-0.291 (inactive),0.156,0.276 (inactive),0.312 (inactive),-0.205 (inactive),0.196 (inactive),-0.0494,1.12 (inactive),0.579 (inactive),-0.568,-0.258,-0.817,-0.0752,-0.405,-2.87,-0.458,2.25 (inactive),-0.727,-0.418,-0.565 (inactive)
